Each structure is given as a SMILES string. The campaign covered roughly 2,700 compounds. About 160 (5.9%) showed an effect of 50% or more. This excerpt belongs to a sample that is enriched for strong results.

Here are results for 23 molecules from ChEMBL document CHEMBL5606458, “ASAP - ZIKV NS2B-NS3 protease fluorescence single point” (2024).

The experiment concerns the target Nonstructural protein 3 (Zika virus) (UniProt A0A024AXB9).
The mark [1] stands for this setting: PRVABC59, Concentration 50.0 uM, Number of replicates 1.0.

Nonstructural protein 3 (Zika virus), sequence (A0A024AXB9 as listed by the source): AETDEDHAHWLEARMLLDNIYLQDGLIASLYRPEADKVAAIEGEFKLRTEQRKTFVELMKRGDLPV

Consider `NCc1ccc(/C=C/C(=O)C(=O)N2CCOCC2)cc1`, for which the inhibition by setting is: (PRVABC59, Concentration 49.5 uM, Number of replicates 2.0, Standard deviation 0.6564199696429821 %) 37.2%; (PRVABC59, Concentration 99.01 uM, Number of replicates 2.0, Standard deviation 0.38644007072414227 %) 58.8%; (PRVABC59, Concentration 198.0 uM, Number of replicates 2.0, Standard deviation 0.034408012774717715 %) 79%.

In turn, `O=C(/C=C/c1ccc(N2CCNCC2)cc1)C(=O)N1CCOCC1` displayed an inhibition (PRVABC59, Concentration 49.5 uM, Number of replicates 2.0, Standard deviation 0.677594356674037 %) of 0.889%; an inhibition (PRVABC59, Concentration 99.01 uM, Number of replicates 2.0, Standard deviation 0.8893426734771035 %) of 5.61%; an inhibition (PRVABC59, Concentration 198.0 uM, Number of replicates 2.0, Standard deviation 1.259902148857129 %) of 13.4%.

`CN(C)c1ccc(/C=C/C(=O)C(=O)N2CCOCC2)cc1`: the inhibition runs as follows: (PRVABC59, Concentration 49.5 uM, Number of replicates 2.0, Standard deviation 0.8258165831779674 %) 41.6%; (PRVABC59, Concentration 99.01 uM, Number of replicates 2.0, Standard deviation 0.46055378654400303 %) 57.5%; (PRVABC59, Concentration 198.0 uM, Number of replicates 2.0, Standard deviation 1.0005081895850734 %) 76.2%.

Consider `COc1cc(Cc2c(-c3ccc(F)cc3)noc2C)nc(N2CCNCC2)n1`, for which the inhibition reads like this: (PRVABC59, Concentration 49.5 uM, Number of replicates 2.0, Standard deviation 1.339595433070256 %) 48.7%; (PRVABC59, Concentration 99.01 uM, Number of replicates 2.0, Standard deviation 0.7981008155972035 %) 67.2%; (PRVABC59, Concentration 198.0 uM, Number of replicates 2.0, Standard deviation 0.25862115465775987 %) 83.1%.

In turn, `COc1cc(Cc2ccc3[nH]ncc3c2)nc(N2CCNCC2)n1` had an inhibition (PRVABC59, Concentration 49.5 uM, Number of replicates 2.0, Standard deviation 0.053655972727460886 %) of 4.68%; an inhibition (PRVABC59, Concentration 99.01 uM, Number of replicates 2.0, Standard deviation 0.44117163102560114 %) of 11%; an inhibition (PRVABC59, Concentration 198.0 uM, Number of replicates 2.0, Standard deviation 0.2881536199967374 %) of 21.6%.

For the molecule `COc1cc(Cc2ccnc(N3CCNCC3)c2)nc(N2CCNCC2)n1`, the inhibition stood at 19.2% (PRVABC59, Concentration 49.5 uM, Number of replicates 2.0, Standard deviation 1.782469122426121 %); 30.9% (PRVABC59, Concentration 99.01 uM, Number of replicates 2.0, Standard deviation 1.2150848760245847 %); 44% (PRVABC59, Concentration 198.0 uM, Number of replicates 2.0, Standard deviation 1.1140443816280838 %).

`CC(C)(C)OC(=O)N[C@H](C(=O)Nc1cccc(CN)c1)c1ccc(OCc2ccccc2)cc1`: the inhibition is 7.17% (PRVABC59, Concentration 49.5 uM, Number of replicates 2.0, Standard deviation 0.15500599357942563 %); 43.6% (PRVABC59, Concentration 99.01 uM, Number of replicates 2.0, Standard deviation 1.1863939989566727 %); 80.9% (PRVABC59, Concentration 198.0 uM, Number of replicates 2.0, Standard deviation 0.6438743701278353 %).

As to `CC(C)(C)OC(=O)N[C@H](C(=O)Nc1ccc(CN)cc1)c1ccc(OCc2ccccc2)cc1`, the inhibition by setting is: (PRVABC59, Concentration 49.5 uM, Number of replicates 2.0, Standard deviation 0.6279742186460096 %) 5.64%; (PRVABC59, Concentration 99.01 uM, Number of replicates 2.0, Standard deviation 1.57987158185777 %) 32.3%; (PRVABC59, Concentration 198.0 uM, Number of replicates 2.0, Standard deviation 0.42725710187082055 %) 70.3%.

`CC(C)Nc1nc2ccc(C(=O)Nc3nnnn3-c3ccccn3)cc2[nH]1`: the inhibition was determined as 13.5% (PRVABC59, Concentration 50.0 uM, Number of replicates 2.0, Standard deviation 0.2871029833570578 %); 30.1% (PRVABC59, Concentration 100.0 uM, Number of replicates 2.0, Standard deviation 0.2358348824788301 %); 66.8% (PRVABC59, Concentration 200.0 uM, Number of replicates 2.0, Standard deviation 0.2742876440114413 %).

With `CC(C)Nc1nc2ccc(C(=O)Nc3ccc4cn[nH]c4n3)cc2[nH]1`, the inhibition is, setting by setting: (PRVABC59, Concentration 49.5 uM, Number of replicates 2.0, Standard deviation 0.40894109303235027 %) 7.41%; (PRVABC59, Concentration 99.01 uM, Number of replicates 2.0, Standard deviation 0.19020569275657198 %) 13.2%; (PRVABC59, Concentration 198.0 uM, Number of replicates 2.0, Standard deviation 0.6447955316488895 %) 25.2%.

Turning to `CCn1ccnc(N2CC[C@@H](C(=O)NC)C2)c1=O`, the inhibition came to 6.78% (PRVABC59, Concentration 49.5 uM, Number of replicates 2.0, Standard deviation 1.330415175115007 %); 13.1% (PRVABC59, Concentration 99.01 uM, Number of replicates 2.0, Standard deviation 0.8792533922931717 %); 25% (PRVABC59, Concentration 198.0 uM, Number of replicates 2.0, Standard deviation 1.1945536288283818 %).

Regarding `c1ccc2c([C@H]3CCN(CC[C@H]4CCOC4)C3)c[nH]c2c1`, the inhibition was 1.3% (PRVABC59, Concentration 49.5 uM, Number of replicates 2.0, Standard deviation 1.796591735840356 %); 8.43% (PRVABC59, Concentration 99.01 uM, Number of replicates 2.0, Standard deviation 1.8008191859181881 %); 18.7% (PRVABC59, Concentration 198.0 uM, Number of replicates 2.0, Standard deviation 1.4478420270377552 %).

`CCCC[C@H](N)C(=O)N[C@@H](C(=O)NCc1ccc(C(N)=O)cc1)c1ccc(OCc2ccccc2)cc1`: the inhibition worked out at 4.12% (PRVABC59, Concentration 49.5 uM, Number of replicates 2.0, Standard deviation 2.90329459480482 %); 14.2% (PRVABC59, Concentration 99.01 uM, Number of replicates 2.0, Standard deviation 3.493094389705784 %); 56.8% (PRVABC59, Concentration 198.0 uM, Number of replicates 2.0, Standard deviation 4.814160045121922 %).

Regarding `CCCC[C@H](N)C(=O)N[C@H](C(=O)NCc1ccc(C(N)=O)cc1)c1ccc(OCc2ccccc2)cc1`, the inhibition by setting is: (PRVABC59, Concentration 49.5 uM, Number of replicates 2.0, Standard deviation 4.202595364768841 %) 4.08%; (PRVABC59, Concentration 99.01 uM, Number of replicates 2.0, Standard deviation 1.455996262112855 %) 82.9%; (PRVABC59, Concentration 198.0 uM, Number of replicates 2.0, Standard deviation 0.15670265711308018 %) 99.2%.

For the molecule `CC(C)Cn1cccc(C(=O)Nc2ccnc3ccccc23)c1=O`, the inhibition was 20.1% (PRVABC59, Concentration 49.5 uM, Number of replicates 2.0, Standard deviation 2.895437242130631 %); 0.798% (PRVABC59, Concentration 99.01 uM, Number of replicates 2.0, Standard deviation 37.62280174563721 %); 10.2% (PRVABC59, Concentration 198.0 uM, Number of replicates 2.0, Standard deviation 2.6549790189575497 %).

As for `CCn1c(=O)c(N2CC[C@@H](CO)C2)nc2ccccc21`, the inhibition runs as follows: (PRVABC59, Concentration 49.5 uM, Number of replicates 2.0, Standard deviation 1.0667198770713235 %) 20.2%; (PRVABC59, Concentration 99.01 uM, Number of replicates 2.0, Standard deviation 2.3733193853793706 %) 36.2%; (PRVABC59, Concentration 198.0 uM, Number of replicates 2.0, Standard deviation 1.8335969585925045 %) 55.9%.

In the case of `O=c1c(N2CC[C@H](CO)C2)nccn1C1CC1`, the inhibition runs as follows: (PRVABC59, Concentration 49.5 uM, Number of replicates 2.0, Standard deviation 2.4909219053667124 %) 11.8%; (PRVABC59, Concentration 99.01 uM, Number of replicates 2.0, Standard deviation 2.8453613913030793 %) 19.9%; (PRVABC59, Concentration 198.0 uM, Number of replicates 2.0, Standard deviation 1.2782808722061834 %) 35.4%.

`CCn1ccnc(N2CC[C@@H](CO)C2)c1=O`: the inhibition (PRVABC59, Concentration 49.5 uM, Number of replicates 2.0, Standard deviation 1.691792032316267 %) is 9.83%; the inhibition (PRVABC59, Concentration 99.01 uM, Number of replicates 2.0, Standard deviation 1.0699999134098355 %) stood at 17.4%; the inhibition (PRVABC59, Concentration 198.0 uM, Number of replicates 2.0, Standard deviation 1.0674090623381738 %) came to 29.5%.

As to `N[C@H]1CCN(c2cccc(CNC(=O)c3ccc4[nH]c(=O)[nH]c4c3F)n2)C1`, the inhibition runs as follows: (PRVABC59, Concentration 49.5 uM, Number of replicates 2.0, Standard deviation 1.7942103071905888 %) 0.083%; (PRVABC59, Concentration 99.01 uM, Number of replicates 2.0, Standard deviation 0.9354948212956848 %) 1.95%; (PRVABC59, Concentration 198.0 uM, Number of replicates 2.0, Standard deviation 18.65130084254076 %) 51.2%.

`NC(=O)C1(N2CCCCC2)CCN(C(=O)C2CCN(c3ccc(C=O)cc3)CC2)CC1` returned an inhibition under setting [1] of 55.7%.

Take `O=Cc1ccc(N2CCC(C(=O)N3CCN(c4cccc(O)c4)CC3)CC2)cc1`: under setting [1], the inhibition amounted to 36.7%.

`N#CC1(c2ccccc2)CCN(C(=O)C2CCN(c3ccc(C=O)cc3)CC2)CC1`: the inhibition under setting [1] amounted to 12.6%.

On to `c1ccc2c([C@H]3CCN(C[C@H]4CCCOC4)C3)c[nH]c2c1`, for which the inhibition was found to be 3% (PRVABC59, Concentration 49.5 uM, Number of replicates 2.0, Standard deviation 0.2718923543168702 %); 7.93% (PRVABC59, Concentration 99.01 uM, Number of replicates 2.0, Standard deviation 1.3138002130824364 %); 17.5% (PRVABC59, Concentration 198.0 uM, Number of replicates 2.0, Standard deviation 0.8779424567170888 %).
